Experiment in all cases: DAPPL (digital affinity profiling via proximity ligation, sequencing); 10 mM Tris-HCl pH 7.5, 50 mM NaCl, 1 mM DTT, 4% glycerol, room temperature, 30 min; GST-TFs on glutathione beads, 16-mer random dsDNA library, 0.1% formaldehyde crosslink after washing; high values mean tight binding
One assay deals with T1, ELK1 (Homo sapiens, UniProt P19419 1-428).
T1 sequence: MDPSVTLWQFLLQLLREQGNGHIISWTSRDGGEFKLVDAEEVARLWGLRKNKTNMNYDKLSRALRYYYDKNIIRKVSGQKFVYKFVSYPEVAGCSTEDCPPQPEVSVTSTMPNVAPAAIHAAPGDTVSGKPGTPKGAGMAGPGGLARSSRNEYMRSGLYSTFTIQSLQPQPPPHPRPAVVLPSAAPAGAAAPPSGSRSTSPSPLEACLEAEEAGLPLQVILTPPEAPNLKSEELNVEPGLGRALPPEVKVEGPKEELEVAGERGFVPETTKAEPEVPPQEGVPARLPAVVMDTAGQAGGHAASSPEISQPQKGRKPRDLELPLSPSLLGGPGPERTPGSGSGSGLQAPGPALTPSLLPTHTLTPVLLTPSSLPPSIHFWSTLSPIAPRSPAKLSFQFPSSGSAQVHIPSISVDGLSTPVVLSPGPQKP
The conditions noted are these: protein: recombinant; tags: N-terminal GST; dsDNA, one strand shown. In outline: (§1)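 Human transcription factors were made in yeast as GST fusions, captured on glutathione beads and barcoded with DNA. With a tag-only sample included, the pool was incubated with 200 nmole of a random double-stranded 16-mer DNA library in Tris/NaCl/DTT/glycerol buffer at room temperature for 30 min, then crosslinked with 0.1% formaldehyde after washing, ligated by proximity, amplified and sequenced. For binding signal, each hexamer's read frequency for a factor is divided by its frequency for the tag-only sample.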

The target of a further assay is T2, ERG (Homo sapiens, UniProt P11308 1-479).
T2 sequence: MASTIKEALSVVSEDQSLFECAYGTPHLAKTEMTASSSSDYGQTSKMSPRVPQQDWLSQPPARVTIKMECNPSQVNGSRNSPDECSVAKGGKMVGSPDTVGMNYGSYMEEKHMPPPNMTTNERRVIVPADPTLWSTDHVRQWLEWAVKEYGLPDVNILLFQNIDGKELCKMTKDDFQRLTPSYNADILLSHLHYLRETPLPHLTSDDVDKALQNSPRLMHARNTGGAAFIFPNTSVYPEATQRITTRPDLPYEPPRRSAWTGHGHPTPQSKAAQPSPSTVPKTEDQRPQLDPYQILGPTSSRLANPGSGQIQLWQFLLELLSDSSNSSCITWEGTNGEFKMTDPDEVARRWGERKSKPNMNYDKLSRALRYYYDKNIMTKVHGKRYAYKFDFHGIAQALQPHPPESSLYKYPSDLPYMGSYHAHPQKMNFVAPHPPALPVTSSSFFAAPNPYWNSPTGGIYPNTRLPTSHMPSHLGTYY
The conditions noted are these: protein: recombinant; tags: N-terminal GST; dsDNA, one strand shown. In outline: as §1

A further assay deals with ELF1 (Homo sapiens, UniProt P32519 1-619). The conditions noted are these: protein: recombinant; tags: N-terminal GST; dsDNA, one strand shown. In outline: as §1
A further assay has as its target T3, EHF (Homo sapiens, UniProt Q9NZC4 1-300).
T3 sequence: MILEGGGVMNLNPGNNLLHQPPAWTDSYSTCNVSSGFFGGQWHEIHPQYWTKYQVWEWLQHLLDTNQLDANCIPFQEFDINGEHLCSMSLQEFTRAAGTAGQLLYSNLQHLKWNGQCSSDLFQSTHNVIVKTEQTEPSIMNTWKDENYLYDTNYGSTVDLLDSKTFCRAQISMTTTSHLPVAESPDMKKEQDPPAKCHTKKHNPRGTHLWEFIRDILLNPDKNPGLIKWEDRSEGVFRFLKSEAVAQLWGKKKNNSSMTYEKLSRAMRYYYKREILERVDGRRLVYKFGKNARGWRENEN
The conditions noted are these: protein: recombinant; tags: N-terminal GST; dsDNA, one strand shown. In outline:
as §1

Another assay has as its target SPI1 (Homo sapiens, UniProt P17947 1-270). The conditions noted are these: protein: recombinant; tags: N-terminal GST; dsDNA, one strand shown. In outline: as §1
The next assay concerns the target SPIB (Homo sapiens, UniProt Q01892 1-262). The conditions noted are these: protein: recombinant; tags: N-terminal GST; dsDNA, one strand shown. In outline:
as §1

Another assay concerns the target T4, ELK3 (Homo sapiens, UniProt P41970 1-407).
T4 sequence: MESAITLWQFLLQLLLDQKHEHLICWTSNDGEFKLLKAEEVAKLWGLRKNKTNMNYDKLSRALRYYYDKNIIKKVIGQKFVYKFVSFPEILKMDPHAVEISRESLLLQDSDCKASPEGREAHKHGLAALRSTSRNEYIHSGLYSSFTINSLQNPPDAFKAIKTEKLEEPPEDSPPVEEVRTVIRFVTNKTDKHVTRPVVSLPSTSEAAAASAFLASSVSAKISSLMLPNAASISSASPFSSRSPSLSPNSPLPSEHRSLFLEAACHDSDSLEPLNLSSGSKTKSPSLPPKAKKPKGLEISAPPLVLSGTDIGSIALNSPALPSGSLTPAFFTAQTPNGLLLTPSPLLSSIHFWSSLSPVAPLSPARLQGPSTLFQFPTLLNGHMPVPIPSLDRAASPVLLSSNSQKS
The conditions noted are these: protein: recombinant; tags: N-terminal GST; dsDNA, one strand shown. In outline: as §1

A further assay deals with HSF1 (Homo sapiens, UniProt Q00613 1-529). The conditions noted are these: protein: recombinant; tags: N-terminal GST; chain copies: 3; dsDNA, one strand shown. In outline: as §1
In a further assay the target is T5, SPIC (Homo sapiens, UniProt Q8N5J4 1-248).
T5 sequence: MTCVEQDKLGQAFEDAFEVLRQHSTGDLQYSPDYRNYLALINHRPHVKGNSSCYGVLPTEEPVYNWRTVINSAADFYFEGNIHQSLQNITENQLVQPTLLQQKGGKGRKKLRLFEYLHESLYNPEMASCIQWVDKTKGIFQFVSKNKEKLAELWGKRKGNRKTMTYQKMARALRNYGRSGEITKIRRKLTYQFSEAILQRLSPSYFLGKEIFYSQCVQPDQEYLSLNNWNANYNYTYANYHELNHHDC
The conditions noted are these: protein: recombinant; tags: N-terminal GST; dsDNA, one strand shown. In outline: as §1

A further assay has as its target T6, ELK4 (Homo sapiens, UniProt P28324-2 1-405).
T6 sequence: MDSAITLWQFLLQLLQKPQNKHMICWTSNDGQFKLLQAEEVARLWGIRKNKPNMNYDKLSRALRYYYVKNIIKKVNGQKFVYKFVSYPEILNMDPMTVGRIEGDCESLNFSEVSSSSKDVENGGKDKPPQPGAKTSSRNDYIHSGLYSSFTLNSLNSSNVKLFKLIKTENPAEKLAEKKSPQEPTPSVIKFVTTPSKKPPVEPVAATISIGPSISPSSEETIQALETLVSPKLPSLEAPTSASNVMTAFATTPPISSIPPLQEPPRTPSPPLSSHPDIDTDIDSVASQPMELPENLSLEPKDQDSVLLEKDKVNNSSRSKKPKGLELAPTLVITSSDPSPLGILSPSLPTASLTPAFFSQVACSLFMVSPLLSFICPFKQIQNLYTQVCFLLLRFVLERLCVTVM
The conditions noted are these: protein: recombinant; tags: N-terminal GST; dsDNA, one strand shown. In outline:
as §1

The next assay addresses T7, ETV2 (Homo sapiens, UniProt O00321 1-342).
T7 sequence: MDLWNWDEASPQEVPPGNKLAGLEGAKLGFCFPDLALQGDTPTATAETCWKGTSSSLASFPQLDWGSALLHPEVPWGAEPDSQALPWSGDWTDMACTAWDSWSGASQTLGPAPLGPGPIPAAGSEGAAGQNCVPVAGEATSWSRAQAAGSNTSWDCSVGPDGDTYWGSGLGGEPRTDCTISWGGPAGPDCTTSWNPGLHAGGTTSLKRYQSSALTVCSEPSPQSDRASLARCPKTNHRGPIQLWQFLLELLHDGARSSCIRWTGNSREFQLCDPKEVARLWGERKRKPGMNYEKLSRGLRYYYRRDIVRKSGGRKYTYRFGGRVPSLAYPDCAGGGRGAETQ
The conditions noted are these: protein: recombinant; tags: N-terminal GST; dsDNA, one strand shown. In outline:
as §1

The target of the next assay is T8, ELF3 (Homo sapiens, UniProt P78545 1-371).
T8 sequence: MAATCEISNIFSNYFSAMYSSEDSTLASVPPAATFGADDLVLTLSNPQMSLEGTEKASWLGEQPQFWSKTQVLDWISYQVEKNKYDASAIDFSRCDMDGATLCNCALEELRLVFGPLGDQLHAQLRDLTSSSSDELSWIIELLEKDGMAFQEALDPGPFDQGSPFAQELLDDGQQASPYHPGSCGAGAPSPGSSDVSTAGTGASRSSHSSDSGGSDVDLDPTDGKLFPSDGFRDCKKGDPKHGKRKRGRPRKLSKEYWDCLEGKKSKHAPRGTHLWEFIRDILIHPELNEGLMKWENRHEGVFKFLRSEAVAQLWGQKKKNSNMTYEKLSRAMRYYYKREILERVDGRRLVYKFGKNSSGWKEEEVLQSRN
The conditions noted are these: protein: recombinant; tags: N-terminal GST; dsDNA, one strand shown. In outline: as §1

For another assay, the target named is ETV1 (Homo sapiens, UniProt P50549 1-477). The conditions noted are these: protein: recombinant; tags: N-terminal GST; dsDNA, one strand shown. In outline: as §1
The target in another assay is T9, ERF (Homo sapiens, UniProt P50548 1-548).
T9 sequence: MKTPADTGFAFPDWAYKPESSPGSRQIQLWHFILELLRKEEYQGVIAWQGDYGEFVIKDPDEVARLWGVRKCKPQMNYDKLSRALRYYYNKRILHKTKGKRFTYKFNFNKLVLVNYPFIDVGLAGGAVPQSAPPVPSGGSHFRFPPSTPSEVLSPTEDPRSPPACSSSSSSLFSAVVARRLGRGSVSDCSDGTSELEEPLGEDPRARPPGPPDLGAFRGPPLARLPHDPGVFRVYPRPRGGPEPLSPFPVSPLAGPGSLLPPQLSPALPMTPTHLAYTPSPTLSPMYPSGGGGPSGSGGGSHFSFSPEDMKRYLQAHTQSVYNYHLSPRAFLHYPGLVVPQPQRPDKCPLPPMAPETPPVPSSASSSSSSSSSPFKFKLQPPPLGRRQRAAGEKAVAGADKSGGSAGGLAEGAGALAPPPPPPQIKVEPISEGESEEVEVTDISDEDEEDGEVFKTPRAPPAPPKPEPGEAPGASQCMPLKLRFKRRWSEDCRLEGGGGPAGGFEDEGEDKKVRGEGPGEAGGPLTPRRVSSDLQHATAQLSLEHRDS
The conditions noted are these: protein: recombinant; tags: N-terminal GST; dsDNA, one strand shown. In outline:
as §1

For the next assay, the target named is T10, ETS2 (Homo sapiens, UniProt P15036 1-469).
T10 sequence: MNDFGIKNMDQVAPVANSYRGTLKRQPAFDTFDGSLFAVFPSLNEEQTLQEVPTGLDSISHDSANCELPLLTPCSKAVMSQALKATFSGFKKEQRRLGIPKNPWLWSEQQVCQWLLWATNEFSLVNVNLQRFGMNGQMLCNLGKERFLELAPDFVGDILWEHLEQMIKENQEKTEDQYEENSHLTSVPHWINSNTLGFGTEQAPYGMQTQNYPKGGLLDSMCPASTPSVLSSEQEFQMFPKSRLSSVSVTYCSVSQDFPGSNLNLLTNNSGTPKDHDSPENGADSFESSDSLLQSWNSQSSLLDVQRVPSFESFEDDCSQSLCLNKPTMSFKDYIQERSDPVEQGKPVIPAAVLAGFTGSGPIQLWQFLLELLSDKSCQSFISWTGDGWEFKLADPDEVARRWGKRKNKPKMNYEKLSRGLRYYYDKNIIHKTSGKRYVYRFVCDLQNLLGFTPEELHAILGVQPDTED
The conditions noted are these: protein: recombinant; tags: N-terminal GST; dsDNA, one strand shown. In outline: as §1

Sequence of ELF1 (P32519 whole entry): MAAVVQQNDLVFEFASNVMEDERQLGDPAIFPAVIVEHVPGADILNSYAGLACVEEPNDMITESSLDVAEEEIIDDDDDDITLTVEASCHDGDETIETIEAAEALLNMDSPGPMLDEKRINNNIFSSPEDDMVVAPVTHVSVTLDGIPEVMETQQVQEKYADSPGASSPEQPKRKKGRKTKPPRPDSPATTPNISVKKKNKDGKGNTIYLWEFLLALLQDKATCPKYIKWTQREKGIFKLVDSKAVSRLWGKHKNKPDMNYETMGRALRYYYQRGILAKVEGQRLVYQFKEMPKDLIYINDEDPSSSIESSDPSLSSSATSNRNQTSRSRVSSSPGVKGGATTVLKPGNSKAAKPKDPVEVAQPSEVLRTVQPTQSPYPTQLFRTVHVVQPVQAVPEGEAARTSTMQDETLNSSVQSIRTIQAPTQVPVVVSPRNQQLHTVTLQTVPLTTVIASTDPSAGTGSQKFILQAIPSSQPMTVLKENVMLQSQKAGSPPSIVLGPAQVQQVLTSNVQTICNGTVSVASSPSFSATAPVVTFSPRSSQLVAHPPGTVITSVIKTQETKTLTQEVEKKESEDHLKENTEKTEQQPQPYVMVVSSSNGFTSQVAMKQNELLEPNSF
Sequence of ETV1 (P50549 whole entry): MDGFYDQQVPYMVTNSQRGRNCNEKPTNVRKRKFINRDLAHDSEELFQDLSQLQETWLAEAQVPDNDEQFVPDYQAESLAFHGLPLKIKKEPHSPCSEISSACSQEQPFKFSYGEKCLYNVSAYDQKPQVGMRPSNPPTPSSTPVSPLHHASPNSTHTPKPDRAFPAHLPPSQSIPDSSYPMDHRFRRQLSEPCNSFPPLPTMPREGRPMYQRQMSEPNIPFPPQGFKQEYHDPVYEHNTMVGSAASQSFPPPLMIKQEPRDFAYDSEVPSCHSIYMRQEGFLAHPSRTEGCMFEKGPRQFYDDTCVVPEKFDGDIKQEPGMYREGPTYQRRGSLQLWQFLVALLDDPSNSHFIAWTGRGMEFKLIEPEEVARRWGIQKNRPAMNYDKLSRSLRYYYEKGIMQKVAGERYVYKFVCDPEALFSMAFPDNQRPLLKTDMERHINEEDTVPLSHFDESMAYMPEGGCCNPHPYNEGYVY
Sequence of HSF1 (Q00613 whole entry): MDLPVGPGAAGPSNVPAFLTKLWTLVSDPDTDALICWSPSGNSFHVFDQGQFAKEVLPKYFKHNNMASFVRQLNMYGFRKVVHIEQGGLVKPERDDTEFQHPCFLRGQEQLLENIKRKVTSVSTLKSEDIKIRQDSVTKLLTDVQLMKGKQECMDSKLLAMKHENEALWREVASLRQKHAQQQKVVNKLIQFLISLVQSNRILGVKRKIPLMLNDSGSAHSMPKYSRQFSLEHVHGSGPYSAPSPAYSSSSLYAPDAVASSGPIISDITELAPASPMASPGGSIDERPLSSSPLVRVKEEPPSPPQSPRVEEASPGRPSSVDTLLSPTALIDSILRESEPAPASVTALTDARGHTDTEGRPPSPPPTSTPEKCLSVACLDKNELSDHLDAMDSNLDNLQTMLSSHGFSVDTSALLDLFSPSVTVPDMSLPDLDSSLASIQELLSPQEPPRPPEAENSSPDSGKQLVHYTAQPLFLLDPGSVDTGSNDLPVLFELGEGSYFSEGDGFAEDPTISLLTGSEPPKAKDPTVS
Sequence of SPIB (Q01892 whole entry): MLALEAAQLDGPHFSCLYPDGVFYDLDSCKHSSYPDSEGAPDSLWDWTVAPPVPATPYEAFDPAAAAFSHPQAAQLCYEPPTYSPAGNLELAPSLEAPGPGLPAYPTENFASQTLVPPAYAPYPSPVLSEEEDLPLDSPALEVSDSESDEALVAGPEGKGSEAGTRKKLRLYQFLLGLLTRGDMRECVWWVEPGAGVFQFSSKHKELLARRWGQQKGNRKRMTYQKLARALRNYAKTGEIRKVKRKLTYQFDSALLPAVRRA

Consider CGCAAA, for which the binding signal with ELK1 is 1.01 fold enrichment (6-mer frequency, TF over GST control); with ERG it was 1.04 fold enrichment (6-mer frequency, TF over GST control); in the assay with ELF1 it was 1 fold enrichment (6-mer frequency, TF over GST control); in the assay with EHF, 1.03 fold enrichment (6-mer frequency, TF over GST control); with SPI1 it was 1.05 fold enrichment (6-mer frequency, TF over GST control); with SPIB, 1.02 fold enrichment (6-mer frequency, TF over GST control). The binding signal is 1.08 fold enrichment (6-mer frequency, TF over GST control) with ELK3; 1.01 fold enrichment (6-mer frequency, TF over GST control) with HSF1; 1.02 fold enrichment (6-mer frequency, TF over GST control) with SPIC; 1.03 fold enrichment (6-mer frequency, TF over GST control) with ELK4; 1.07 fold enrichment (6-mer frequency, TF over GST control) with ETV2; 1.13 fold enrichment (6-mer frequency, TF over GST control) with ELF3. Besides, the binding signal was 1.11 fold enrichment (6-mer frequency, TF over GST control) in the assay with ETV1; 1.1 fold enrichment (6-mer frequency, TF over GST control) in the assay with ERF; 1.06 fold enrichment (6-mer frequency, TF over GST control) with ETS2.

(Values after PMC7862700, “An all-to-all approach to the identification of sequence-specific readers for epigenetic DNA modifications on cytosine”.)
